BAZ2B inh: BAZ2B (human) inhibition; AlphaScreen BAZ2B-H3K14Ac peptide displacement; Potency, µM (titrated, usually from 114 µM), for the others: at the highest dose activity change, negative = inhibition, usual class: inhibitors; actives 4.4% (n = 360,000); also: potency is read from the fitted curve at half-maximal effect; % is scaled to controls: 0 for no effect and ±100 for the full control effect; nearly all actives have a fitted effect of over 60% in size
Target sequence (Q9UIF8 whole entry, looked up): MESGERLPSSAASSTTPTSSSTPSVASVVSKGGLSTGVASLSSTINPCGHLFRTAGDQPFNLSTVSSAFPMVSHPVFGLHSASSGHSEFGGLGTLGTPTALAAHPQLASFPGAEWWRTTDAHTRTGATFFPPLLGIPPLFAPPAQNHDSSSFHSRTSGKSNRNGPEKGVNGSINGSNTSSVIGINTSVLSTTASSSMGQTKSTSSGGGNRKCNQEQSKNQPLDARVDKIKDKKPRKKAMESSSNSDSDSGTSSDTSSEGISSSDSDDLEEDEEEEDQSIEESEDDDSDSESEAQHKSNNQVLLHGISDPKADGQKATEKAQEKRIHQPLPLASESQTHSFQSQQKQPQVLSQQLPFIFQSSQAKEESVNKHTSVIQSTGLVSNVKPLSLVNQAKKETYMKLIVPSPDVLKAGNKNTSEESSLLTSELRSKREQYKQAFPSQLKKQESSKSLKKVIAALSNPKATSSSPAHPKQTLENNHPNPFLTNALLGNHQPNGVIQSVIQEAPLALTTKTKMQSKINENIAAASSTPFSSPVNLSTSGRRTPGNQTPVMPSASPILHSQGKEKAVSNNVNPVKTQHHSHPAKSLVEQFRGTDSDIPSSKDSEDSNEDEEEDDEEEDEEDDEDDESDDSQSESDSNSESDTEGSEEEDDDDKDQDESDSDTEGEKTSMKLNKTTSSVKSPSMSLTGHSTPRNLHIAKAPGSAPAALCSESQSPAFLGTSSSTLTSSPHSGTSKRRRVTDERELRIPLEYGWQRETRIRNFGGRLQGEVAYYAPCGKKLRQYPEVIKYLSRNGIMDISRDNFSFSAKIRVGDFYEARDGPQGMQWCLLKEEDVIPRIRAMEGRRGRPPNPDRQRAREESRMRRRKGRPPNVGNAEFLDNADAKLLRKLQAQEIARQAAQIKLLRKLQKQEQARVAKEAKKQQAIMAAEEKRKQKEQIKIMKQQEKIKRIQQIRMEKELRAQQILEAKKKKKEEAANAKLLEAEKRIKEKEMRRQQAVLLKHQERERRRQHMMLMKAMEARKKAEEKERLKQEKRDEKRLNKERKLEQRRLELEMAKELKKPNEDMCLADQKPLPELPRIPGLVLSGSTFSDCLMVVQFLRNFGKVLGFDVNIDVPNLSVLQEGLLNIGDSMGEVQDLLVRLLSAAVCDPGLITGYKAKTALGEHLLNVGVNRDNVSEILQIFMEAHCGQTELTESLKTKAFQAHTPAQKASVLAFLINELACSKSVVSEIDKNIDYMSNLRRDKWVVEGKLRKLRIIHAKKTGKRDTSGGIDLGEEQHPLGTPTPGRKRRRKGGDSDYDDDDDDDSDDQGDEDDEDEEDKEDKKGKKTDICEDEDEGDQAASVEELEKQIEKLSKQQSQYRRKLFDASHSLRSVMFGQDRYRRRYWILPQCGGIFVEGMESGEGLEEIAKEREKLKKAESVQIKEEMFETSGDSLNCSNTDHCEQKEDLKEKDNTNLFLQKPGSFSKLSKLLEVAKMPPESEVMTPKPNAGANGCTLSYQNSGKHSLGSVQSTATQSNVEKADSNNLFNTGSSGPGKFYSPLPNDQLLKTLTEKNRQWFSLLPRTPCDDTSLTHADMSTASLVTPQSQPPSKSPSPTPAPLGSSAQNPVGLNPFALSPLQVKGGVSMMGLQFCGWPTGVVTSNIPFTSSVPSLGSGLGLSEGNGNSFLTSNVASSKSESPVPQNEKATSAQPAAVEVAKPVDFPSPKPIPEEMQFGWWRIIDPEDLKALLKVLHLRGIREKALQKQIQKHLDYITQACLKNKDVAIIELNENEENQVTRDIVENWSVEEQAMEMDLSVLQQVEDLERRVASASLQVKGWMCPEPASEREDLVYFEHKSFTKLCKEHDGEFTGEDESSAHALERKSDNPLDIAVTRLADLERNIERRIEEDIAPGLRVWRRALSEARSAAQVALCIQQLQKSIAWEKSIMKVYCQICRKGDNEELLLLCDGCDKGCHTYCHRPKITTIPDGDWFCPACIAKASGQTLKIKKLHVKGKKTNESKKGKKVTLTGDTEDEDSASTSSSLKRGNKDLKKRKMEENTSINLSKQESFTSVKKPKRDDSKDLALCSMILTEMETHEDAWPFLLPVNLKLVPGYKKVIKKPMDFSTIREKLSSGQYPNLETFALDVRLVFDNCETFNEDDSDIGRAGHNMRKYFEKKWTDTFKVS
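Compounds, titrated to a top concentration of 110 uM, were incubated 30 min at room temperature with preformed BAZ2B/acetyl-K14 H3 peptide complex (50 nM each). Proximity signal was measured by AlphaScreen after 20 min with beads.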
JMJD2A Tudor: blocks the human JMJD2A Tudor domain | O75164 | AlphaScreen JMJD2A-Tudor / H3K4me3 peptide binding | Potency, µM (highest dose often 114 µM), inactives show top-dose activity change, negative = inhibition, most hits filed as inhibitors | actives 4.4% (n = 390,000) | AID 504339; also: potency is read from the fitted curve at half-maximal effect; % is scaled to controls: 0 for no effect and ±100 for the full control effect; nearly all actives have a fitted effect of over 50% in size
Six1-Eya2 blk: inhibitors of human Six1/Eya2 interaction | Q15475+O00167 | AID 651725 | actives 0.56% (n = 360,000) | AlphaScreen GST-Six1/His-Eya2 binding, biochemical; hits give low values | activity change, % (test concentration not listed); in the data active = activity change below about -65%; inconclusive = mostly about -30% to -63%; also: % is scaled to controls: 0 for no effect and ±100 for the full control effect
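AlphaScreen with GST-Six1 and His-Eya2 (5X mix: 250 nM and 500 nM), glutathione donor and nickel acceptor beads; buffer 50 mM Tris pH 8.0, 300 mM NaCl, 1 mM TCEP; 1 h at 37 C in the dark.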
CtBP-E1A inh: blocks the CtBP interaction with E1A; AlphaScreen GST-E1A/His-CtBP binding, 1536-well; hits give low values; activity change, % (test concentration not listed); actives 0.49% (n = 340,000); in the data active = activity change below about -65%; inconclusive = mostly about -30% to -63%; also: % is scaled to controls: 0 for no effect and ±100 for the full control effect
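AlphaScreen with 125 nM GST-E1A and 125 nM His-CtBP (5X stocks) in Tris pH 8.0, 300 mM NaCl, BSA, Tween 20, TCEP. Compounds preincubated 2 h at 37 deg C, then glutathione donor/nickel acceptor beads added for 1 h at 37 deg C in dark.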
HP1b binding inh: inhibitors of HP1-beta chromodomain binding to methylated histone tails | AlphaScreen HP1-beta / biotin-H3K9me3 peptide binding | AID 540317 | actives 0.56% (n = 390,000) | Potency, µM (doses to about 114 µM), for the others: at the highest dose activity change, negative = inhibition, hits mostly inhibitors | P83916; also: potency is read from the fitted curve at half-maximal effect; nearly all actives have a fitted effect of over 70% in size
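Compound inhibition of the preformed complex between 50 nM HP1-beta and 50 nM biotinylated H3K9me3 peptide was read by AlphaScreen. Buffer was PBS pH 7.4 with 0.01% Tween-20. Incubations ran 30 min at room temperature, with 10 ug/mL donor/acceptor beads.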
TDP1 block: blocks human tyrosyl-DNA phosphodiesterase 1. recombinant TDP1, AlphaScreen DNA substrate cleavage. Potency, µM (titrated, usually from 130 µM), for the others: at the highest dose activity change, negative = inhibition, usual class: inhibitors. actives 0.28% (n = 350,000); also: potency is read from the fitted curve at half-maximal effect; % is scaled to controls: 0 for no effect and ±100 for the full control effect; nearly all actives have a fitted effect of over 40% in size
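Tdp1 1 nM final; 15 min RT w/ cpd; substrate 15 nM, 5 min; beads 10 ug/ml, 10 min; AlphaScreen read. Neg ctrl: no enzyme.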
* = called active by the depositor; ? = inconclusive; / = no result shown; [ ] = dose if it differs, or a comment. Hits are enriched below; roughly 5.3% of the tested compounds scored in any of these assays. Unless noted, calls follow the shape of the dose curve; as a rule, active = well fitted inhibition curve with a large enough effect; inconclusive = small, poorly fitted or top-dose-only effect; inactive = no such curve, though single readings can be large or run the other way.

SMILES	BAZ2B inh	JMJD2A Tudor	Six1-Eya2 blk	CtBP-E1A inh	HP1b binding inh	TDP1 block
CC(C)c1ccc(NC(=O)C[n+]2ccn(C3=C([O-])c4ccccc4C3=O)c2)cc1	-27%	?	-8	-1	19%	50µM*
O=C(NC(=S)Nc1cccc(S(=O)(=O)NC2=NCCC2)c1)c1cc(-c2ccco2)nc2ccccc12	?	-36%	?	?	?	0%
Nc1nc(=S)c2ncn(C3CCCC3)c2[nH]1	?	50µM*	-17	-10	?	-3%
COc1ccc(-c2c/c(=N\c3nc(-c4ccccc4)c(C)s3)c3ccccc3o2)cc1O	50µM*	?	?	-30	?	10%
Cc1ccc2nc(NC(=O)CNS(=O)(=O)c3ccc(Br)s3)sc2c1	-15%	50µM*	1	5	6%	0%
COc1ccc(CNC(=O)CC2C[C@H](C(=O)N3CCOCC3)[C@@]3(CCC4CCCC4)c4[nH]c5ccccc5c4CCN3C2=O)cc1OC (stereo partly drawn)	/	?	-15	-16	-6%	3%
CCc1ccc(Nc2ccc3nonc3c2[N+](=O)[O-])cc1	/	-15%	-7	-28	-4%	/
CCC1CCCCN1C(=O)CSc1nc2ncccc2[nH]1 (stereo not drawn)	-27%	50µM*	-1	/	?	2%
Cc1ccccc1Nc1c(-c2cccnc2)nc2ccccn12	-31%	-7%[11.4 µM]	-3	-17	38%	4%
CC(C)(C)c1cn(-c2ccc(Cl)cc2)c(=S)[nH]1	-3%	35µM*	0	-4	4%	0%
CCOC(=O)c1cc(S(=O)(=O)N2CCN(c3ccccc3F)CC2)[nH]n1	?	-30%	/	/	11%[57 µM]	-1%
Cc1cc(/C=C2\C(=N)N3N=C(c4ccco4)SC3=NC2=O)c(C)n1Cc1ccccc1	?	45µM*	-17	-10	-23%	8%
Cc1nc(NS(=O)(=O)c2ccccc2)sc1NC(=O)Nc1ccc(Cl)cc1	50µM*	?	-3	25	-9%	/
Cc1cccc(N=N/C(=C\O)C(=O)c2ccc(Br)cc2)c1	?	?	-16	0	-9%	6%
c1ccc(-c2nc3ccccc3[nH]2)cc1	3%	-8%	7	-22	35%	/
CN(C)CCN(Cc1ccc(Cl)cc1)c1ccccn1	-3%	-20%	-5	-2	53%	3%
Cc1ccccc1CCNC(=O)C1CCCN(c2cnccn2)C1 (stereo not drawn)	-14%	-25%	2	2	20%	4%
CCCOC(=O)CCCN1C(=O)/C(=C2\SC(=S)N(CCCC(=O)OCCC)C2=O)SC1=S	3.2µM*	?	3	-7	?	/
CCOc1ccc(NCCC(O)c2ccc(F)cc2)cc1 (stereo not drawn)	50µM*	?	-16	-11	?	/
O=C(COc1ccc(Br)cc1)NCCCn1ccnc1	56µM*	2%	-5	/	43%	1%
CCOC(=O)c1c(C)[nH]c(C)c1S(=O)(=O)N1CCC(C(=O)N2CCN(c3cccc(C)c3C)CC2)CC1	-33%	-35%	/	/	8%	8%
O=C(CSc1nc(-c2ccccc2)[nH]c1-c1ccc(F)cc1)NC1CCCC1	-25%	?	/	/	0%	0%[12.3 µM]
CC1=NN(c2ccccc2)C(=O)C1N=Nc1ccccc1 (stereo not drawn)	3.2µM*	?	-21	-18	?	8%
CC(C(=O)Nc1ccc2c(c1)OCO2)N1CCN(C)CC1 (stereo not drawn)	45µM*	0.79µM*	4	4	22µM*	-11%
CCc1nnc(NS(=O)(=O)c2ccc(NC(=S)NC(=O)c3ccccc3)cc2)s1	?	?	0	-7	-6%	5%
O=[N+]([O-])c1ccc(N/N=C/c2ccccc2)c(F)c1	9%	-5%	12	20	38%	-3%
Cc1nnc2sc(SCC(=O)Nc3ccc(Br)cc3)nn2c1=O	40µM*	?	-87*	15	44%	2%
CCN1CCN(CCNC(=O)c2ccc(/C=C3/Sc4ccccc4N(Cc4cccc(Cl)c4)C3=O)cc2)CC1	-37%	22µM*	-11	-23	?	5%

Screening results: PubChem, National Center for Advancing Translational Sciences (NCATS)
